# Experimental data reported in PubChem BioAssay.
# Values joined by “and” are separate entries in the source; they are usually repeats but may differ in a detail not shown here. Equal values may be shown once. Records with an inconclusive call do not appear. Active and inactive are the calls of the source.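 Rule for the calls, unless noted: active = at least 20% inhibition of 6-phosphogluconate dehydrogenase activity; inactive = the rest.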
# Key:
# [1] = biological target: 6-phosphogluconate dehydrogenase, decarboxylating (Homo sapiens) (UniProt P52209); assay: 6PGD enzyme inhibitors, primary screen, biochemical, human, recombinant enzyme, NADPH absorbance (AID 1159550); conditions: recombinant 6PGD, NADPH absorbance 341 nm; at 10 µM; stronger effect = higher value
# [2] = growth inhibition of DIPG glioma cells, dose response, cell-based, JHH-DIPG-1, MIPE4.0, CellTiter-Glo, qHTS (AID 1347062; cut-off not given, nearly all actives have AC50 up to about 27 µM;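 for AC50: cells exposed to compound for two days before readout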); conditions: JHH-DIPG-1 viability, CellTiter-Glo ATP luminescence
# [3] = growth inhibition of DIPG glioma cells, dose response, cell-based, SU-DIPG-IV, MIPE4.0, CellTiter-Glo, qHTS (AID 1347063; cut-off not given, nearly all actives have AC50 up to about 30 µM;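 note: compound exposure lasted 48 hours before the viability readout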); conditions: SU-DIPG-IV viability, CellTiter-Glo ATP luminescence
# [4] = JHH-DIPG-1 glioma cell viability, MIPE5.0 library, CellTiter-Glo luminescence, qHTS (AID 1347067; cut-off not given, nearly all actives have AC50 up to about 26 µM;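 note: cells exposed to compound for 48 hours before readout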); conditions: JHH-DIPG-1 glioma viability, CellTiter-Glo ATP luminescence
# [5] = biological target: NAD(+) hydrolase SARM1 (Homo sapiens) (UniProt Q6SZW1); assay: SARM1 TIR NADase inhibitors, cell lysate, NAD-Glo luminescence (AID 1508614;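 active = compound whose remaining NAD level is above about 45 nM, limit read from the data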;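 note: higher remaining NAD means stronger inhibition of SARM1 NADase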); conditions: SAM-TIR HEK293T lysate NADase, at 1 µM, stronger effect = higher value
# [6] = biological target: Mitogen-activated protein kinase 7 (Homo sapiens) (UniProt Q13164); assay: ERK5 transactivation activators in reporter cells, primary screen, cell-based, HTS (AID 1508626;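 active = luciferase signal above three times the same-plate solvent-only control wells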;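 note: luciferase driven by Gal4-ERK5 fusion binding five Gal4 sites before minimal TATA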); conditions: HeLa Gal4-ERK5 transactivation, 18 h, at 5 µM, stronger effect = higher value
# [7] = ICB984 medulloblastoma cell growth inhibition, synergistic combos for chromothripsis tumors, cisplatin or BGB combos (AID 1671451; call rule not given here;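 note: cells exposed for 96 hours before readout; 0% = vehicle DMSO and 100% = killing by high DMSO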); conditions: ICB984 medulloblastoma cells, drug combinations, stronger effect = higher value
# [8] = survival rescue of mitochondrial mutant cells in low glucose, primary screen, MELAS cybrids, Rieske KO mouse fibroblasts, CellTiter-Glo (AID 1508586;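 active = mean z-score across replicates of 1.96 or higher in either the MELAS or the Rieske mutant cell line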;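 note: z relative to plate mean and SD of compound and empty wells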)
# [9] = growth inhibition of DIPG glioma cells, dose response, cell-based, SU-DIPG-XIII, MIPE4.0, CellTiter-Glo, qHTS (AID 1347061; cut-off not given, nearly all actives have AC50 up to about 37 µM;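 note: cells exposed to compound for 48 hours before readout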); conditions: SU-DIPG-XIII viability, CellTiter-Glo ATP luminescence
# [10] = liver-stage malaria parasite growth inhibition, primary screen, cell-based, HepG2, luciferase luminescence, HepG2 viability (AID 624349; in the data active = parasite load remaining mostly below about 12%, no sharp cut-off; inactive = mostly above about 10%;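 note: 100% = mean of DMSO negative control wells on the same plate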); conditions: P. berghei liver stage in HepG2, luciferase luminescence, concentration not given here; parasite load remaining: stronger effect = lower value; viability: measured here: HepG2 viability without parasites
# [11] = sensitizers of A549 cells to miR-34 induction, primary screen, imaging, A549 dox-inducible miR-34, nuclei and caspase counts (AID 1347080;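 active = compounds whose cell count with miR-34 switched on is under 0.7 times the count with it off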); conditions: A549 miR-34 inducible, Hoechst nuclei count, 48 h
# [12] = viability rescue of complex I mutant cybrids, primary screen, cell-based, galactose medium, ATP luminescence (AID 1645843;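 active = z-score of at least 1.8 in each of two replicates, scored against plate mean and spread of sample wells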;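 note: positive z means more ATP and so rescue of galactose-driven cybrid death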); conditions: complex I mutant cybrid cells, 72 h, stronger effect = higher value
# [13] = MELAS cybrid survival, CellTiter-Glo 48 h, stronger effect = higher value
# [14] = Rieske KO mouse fibroblast survival, CellTiter-Glo 72 h
# [15] = stronger effect = lower value, cell number ratio, induced over uninduced
# [16] = measured here: relative caspase fold change +Dox/-Dox
# [17] = measured here: total cells with miR-34 induction, stronger effect = lower value
# [18] = measured here: total cells without miR-34 induction
# Chain of Mitogen-activated protein kinase 7 (Homo sapiens) (Q13164 whole entry, looked up, the tested form may be a part): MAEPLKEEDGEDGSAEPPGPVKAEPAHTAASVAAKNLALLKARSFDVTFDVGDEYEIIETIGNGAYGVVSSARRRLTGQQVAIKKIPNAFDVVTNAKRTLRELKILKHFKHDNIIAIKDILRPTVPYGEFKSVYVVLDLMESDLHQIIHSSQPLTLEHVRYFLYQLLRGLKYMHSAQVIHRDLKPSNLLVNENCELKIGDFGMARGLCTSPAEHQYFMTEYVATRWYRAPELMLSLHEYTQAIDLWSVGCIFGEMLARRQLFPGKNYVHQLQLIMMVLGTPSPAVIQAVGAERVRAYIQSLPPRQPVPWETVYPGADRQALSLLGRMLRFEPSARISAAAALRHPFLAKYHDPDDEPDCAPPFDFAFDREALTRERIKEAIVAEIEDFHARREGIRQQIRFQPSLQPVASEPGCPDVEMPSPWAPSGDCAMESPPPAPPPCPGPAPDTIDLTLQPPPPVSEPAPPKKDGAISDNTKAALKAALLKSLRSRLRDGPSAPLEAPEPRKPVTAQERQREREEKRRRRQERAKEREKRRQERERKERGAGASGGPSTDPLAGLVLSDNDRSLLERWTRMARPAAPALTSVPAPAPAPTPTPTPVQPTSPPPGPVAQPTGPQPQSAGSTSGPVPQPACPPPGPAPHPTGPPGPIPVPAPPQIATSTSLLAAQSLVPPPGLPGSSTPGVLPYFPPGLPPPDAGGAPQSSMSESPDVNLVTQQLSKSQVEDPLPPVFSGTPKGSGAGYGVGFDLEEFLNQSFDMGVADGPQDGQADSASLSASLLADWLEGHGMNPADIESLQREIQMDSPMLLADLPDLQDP
# Chain of NAD(+) hydrolase SARM1 (Homo sapiens) (Q6SZW1 whole entry, looked up, the tested form may be a part): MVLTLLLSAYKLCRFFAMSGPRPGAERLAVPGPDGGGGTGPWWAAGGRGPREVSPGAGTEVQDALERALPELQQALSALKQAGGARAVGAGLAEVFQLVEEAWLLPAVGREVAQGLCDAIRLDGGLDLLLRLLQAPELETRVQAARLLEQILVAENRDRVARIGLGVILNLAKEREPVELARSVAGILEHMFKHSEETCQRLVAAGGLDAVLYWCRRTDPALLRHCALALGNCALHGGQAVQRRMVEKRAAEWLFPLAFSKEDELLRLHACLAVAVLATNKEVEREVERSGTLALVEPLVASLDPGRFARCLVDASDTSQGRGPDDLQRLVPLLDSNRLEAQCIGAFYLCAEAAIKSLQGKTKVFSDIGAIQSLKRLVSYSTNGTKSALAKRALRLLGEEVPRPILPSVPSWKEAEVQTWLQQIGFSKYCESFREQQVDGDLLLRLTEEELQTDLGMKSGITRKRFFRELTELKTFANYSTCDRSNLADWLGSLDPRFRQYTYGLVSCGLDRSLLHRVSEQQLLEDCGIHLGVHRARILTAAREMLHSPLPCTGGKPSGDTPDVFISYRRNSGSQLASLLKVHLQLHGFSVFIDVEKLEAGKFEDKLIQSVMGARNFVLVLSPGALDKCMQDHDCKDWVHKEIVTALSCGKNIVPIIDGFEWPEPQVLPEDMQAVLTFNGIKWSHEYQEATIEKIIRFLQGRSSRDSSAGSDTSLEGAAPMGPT
# Chain of 6-phosphogluconate dehydrogenase, decarboxylating (Homo sapiens) (P52209 whole entry, looked up): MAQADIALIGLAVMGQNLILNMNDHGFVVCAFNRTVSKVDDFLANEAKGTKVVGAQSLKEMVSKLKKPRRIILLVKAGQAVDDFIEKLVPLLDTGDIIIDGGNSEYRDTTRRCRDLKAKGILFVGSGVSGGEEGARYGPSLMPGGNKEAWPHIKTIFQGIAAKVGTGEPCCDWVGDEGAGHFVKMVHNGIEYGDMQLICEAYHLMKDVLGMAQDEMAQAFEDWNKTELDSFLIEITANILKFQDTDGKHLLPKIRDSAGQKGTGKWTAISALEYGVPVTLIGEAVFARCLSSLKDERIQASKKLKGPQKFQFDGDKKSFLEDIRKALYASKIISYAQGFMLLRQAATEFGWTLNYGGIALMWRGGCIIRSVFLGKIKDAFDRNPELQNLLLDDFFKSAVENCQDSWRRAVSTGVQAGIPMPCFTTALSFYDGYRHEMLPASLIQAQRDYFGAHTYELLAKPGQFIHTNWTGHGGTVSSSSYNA
smiles,measurement,setting,value
COc1cc([C@@H]2c3cc4c(cc3[C@@H](O[C@@H]3O[C@@H]5CO[C@@H](c6cccs6)O[C@H]5[C@H](O)[C@H]3O)[C@H]3COC(=O)[C@H]23)OCO4)cc(OC)c1O,inhibition,[1],-2.92% (inactive)
same,AC50,[2],13200 nM (active)
same,AC50,[3],332 nM (active)
same,AC50,[4],9340 nM (active)
same,remaining NAD,[5],10 nM (inactive)
same,luciferase signal,[6],72 AU (inactive)
same,inhibition,"[7]; BGB IC20 combo, at 0.005 µM",20.5% and 3.66%
same,inhibition,"[7]; BGB IC40 combo, at 0.005 µM",-28.7% and -5.88%
same,inhibition,"[7]; BGB IC40 combo, at 0.05 µM",-11.6% and -12.3%
same,inhibition,[7]; at 0.5 µM,-25.1% (inactive) and -14.4% (inactive)
same,inhibition,"[7]; cisplatin combo, at 0.05 µM",-14.7% and -16.3%
same,inhibition,"[7]; cisplatin combo, at 0.5 µM",-25.3% and 3.4%
same,inhibition,"[7]; cisplatin combo, at 5 µM",-14.6% and 1.51%
same,inhibition,"[7]; measured here: 5 uM single agent, at 5 µM",-8.36% and -4.68%
COc1ccc(-c2cc(=O)c3c(O)cc(O[C@@H]4O[C@H](CO[C@@H]5O[C@@H](C)[C@H](O)[C@@H](O)[C@H]5O)[C@@H](O)[C@H](O)[C@H]4O)cc3o2)cc1O,inhibition,[1],7.55% (inactive)
same,outcome,[2],inactive
same,outcome,[3],inactive
same,outcome,[4],inactive
same,z-score,[8]; [13],0.526 (inactive)
same,z-score,[8]; [14],0.0112
same,remaining NAD,[5],10 nM (inactive)
same,luciferase signal,[6],80 AU (inactive)
CC1(C)[C@@H](O[C@H]2O[C@H](C(=O)O)[C@@H](O)[C@H](O)[C@H]2O[C@@H]2O[C@H](C(=O)O)[C@@H](O)[C@H](O)[C@H]2O)CC[C@]2(C)[C@H]3C(=O)C=C4[C@@H]5C[C@@](C)(C(=O)O)CC[C@]5(C)CC[C@@]4(C)[C@]3(C)CC[C@@H]12,inhibition,[1],11% (inactive)
same,outcome,[9],inactive
same,outcome,[2],inactive
same,outcome,[3],inactive
C[C@H]1O[C@@H](O[C@H]2[C@@H](O)C[C@H](O[C@H]3[C@@H](O)C[C@H](O[C@H]4CC[C@@]5(C)[C@H](CC[C@@H]6[C@@H]5C[C@@H](O)[C@]5(C)[C@@H](C7=CC(=O)OC7)CC[C@]65O)C4)O[C@@H]3C)O[C@@H]2C)C[C@H](O)[C@@H]1O,parasite load remaining,[10],-10.5% (inactive) and 8.38% (inactive)
same,viability,[10],46.2% and 21%
same,inhibition,[1],-1.7% (inactive)
same,AC50,[9],95.9 nM (active)
same,AC50,[2],30.3 nM (active)
same,AC50,[3],241 nM (active)
same,AC50,[4],66.1 nM (active)
same,fold change,[11]; [15],0.979 (inactive)
same,fold change,[11]; [16],2.27
same,cell count,[11]; [17],512
same,cell count,[11]; [18],523
same,z-score,[8]; [13],-1.21 (inactive)
same,z-score,[8]; [14],0.0199
same,remaining NAD,[5],10 nM (inactive)
same,luciferase signal,[6],24 AU (inactive)
O=C(O)C1=CCCNC1,inhibition,[1],-3.98% (inactive)
same,fold change,[11]; [15],0.989 (inactive) and 0.96 (inactive)
same,fold change,[11]; [16],0.827 and 0.802
same,cell count,[11]; [17],8890 and 8940
same,cell count,[11]; [18],8980 and 9310
same,luciferase signal,[6],48 AU (inactive)
same,z-score,[12],0.54 (inactive) and -0.25 (inactive)
C[C@H](CCC(=O)O)[C@H]1CC[C@H]2[C@@H]3[C@H](O)C[C@@H]4C[C@H](O)CC[C@]4(C)[C@H]3CC[C@]12C,parasite load remaining,[10],42% (inactive) and 91.9% (inactive)
same,viability,[10],46.4% and 85.3%
same,inhibition,[1],-1.04% (inactive)
same,outcome,[9],inactive
same,outcome,[2],inactive
same,outcome,[3],inactive
same,outcome,[4],inactive
same,fold change,[11]; [15],0.917 (inactive)
same,fold change,[11]; [16],1.03
same,cell count,[11]; [17],9290
same,cell count,[11]; [18],10100
same,z-score,[8]; [13],0.377 (inactive)
same,z-score,[8]; [14],-0.0721
same,remaining NAD,[5],10 nM (inactive)
same,luciferase signal,[6],112 AU (inactive)
C=C1CC[C@@H]2[C@](C)(CO)[C@H](O)CC[C@@]2(C)[C@@H]1C/C=C1/C(=O)OC[C@H]1O,inhibition,[1],-4.69% (inactive)
same,AC50,[4],14800 nM (active)
same,luciferase signal,[6],176 AU (active)
CC1(C)[C@@H](O)CC[C@]2(C)[C@H]3C(=O)C=C4[C@@H]5C[C@@](C)(C(=O)O)CC[C@]5(C)CC[C@@]4(C)[C@]3(C)CC[C@@H]12,inhibition,[1],6.1% (inactive)
same,outcome,[9],inactive
same,outcome,[2],inactive
same,outcome,[3],inactive
same,outcome,[4],inactive
same,remaining NAD,[5],10 nM (inactive)
same,luciferase signal,[6],56 AU (inactive)
